Experimental data published in PubChem BioAssay (NCI).
The panel holds about 83,000 compounds, 20% with a hit somewhere; the sample as a whole holds those more often.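 96-well plates, one dose, 48 hours. Percent growth reported; active if below 10.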 Unmarked numbers belong to inactive results. Calls of active or inactive are those of the source.

tested on: SK-MEL-2 melanoma; assay: NCI-60 one-dose screen, 48 h (100 = growth as untreated, 0 = no growth, -100 = all killed); conditions: 10 µM unless noted
Description: Growth inhibition of the SK-MEL-2 human tumor cell line is measured as a screen for anti-cancer activity. Cells are grown in 96 well plates and exposed to the test compound for 48 hours. Compounds are tested at a single concentration, which is 10^-5 M for most compounds. The reported endpoint is percent growth (GI% or GIPRCNT), where numbers from 0 - 100% represent growth inhibition, and numbers from -100% - 0 represent cell death. For example, a value of 40 represents 60% growth inhibition. A value of 0 means no net growth occurred over the course of the experiment. A value of -40 indicates 40% of cells at the beginning of the experiment died by the end of the experiment. A value of -100 means all cells are dead at the end of the experiment.
NCI-60 Human Tumor Cell Lines Screen was performed using the standard one-dose NCI protocol, which is described in more detail at https://dtp.cancer.gov/discovery_development/nci-60/default.htm.
Compounds with GIPRCNT values below 10 were considered active. Activity score was based on GIPRCNT using the following formula: […]
Score is 0 for GIPRCNT values of 100 or above, 50 for GIPRCNT values of 0, and 100 for GIPRCNT values of -100.

SMILES | growth
O=C1CC2(CCOCC2)Oc2ncccc21 | 95.9%
CCC(CC)N1C(=O)/C(=c2\sc3n(c2=O)C2C(NN=3)N(CC)C(=O)N2CC)c2ccccc21 (stereo not given) | 59.4%
O=C(NCCCNc1cc(-c2cn(-c3ccccc3)nc2-c2cccc(O)c2)ccn1)Nc1ccc(F)cc1 | -4.51% (active)
C/C(=C(/C)C1CC1CCN(C(=O)c1ccccn1)S(=O)(=O)c1ccc(C)cc1)C1CCCCC1 (stereo not given) | 101%
C#C[C@]1(O)CC[C@H]2[C@@H]3CC=C4c5sc(-c6cccc(F)c6)nc5CC[C@]4(C)[C@H]3CC[C@@]21C | 91.9%
Cc1ccc(C2CC(c3ccc(Nc4nc(NCCO)nc(Nc5ccc(Cl)cc5)n4)cc3)=Nc3c(N)nc(N)nc3N2)cc1 (stereo not given) | 99%
CC(=O)c1ccc(NC(=O)COc2ccc(C3SCC(=O)N3c3ccc(Br)cc3)cc2)cc1 (stereo not given) | 96.2%
CN(c1ccc(F)cc1)S(=O)(=O)c1ccc(-c2cnc(C3CC3)o2)cc1 | 77.6%
O=C(CN1C(=O)CSC1=O)Nc1ccc(C(=O)/C=C/c2cc3ccccc3nc2Cl)cc1 | 88.5%
N#Cc1c(-c2ccccc2)cc(-c2c[nH]c3ccccc23)nc1-c1c[nH]c2ccccc12 | 97.7%
Nc1c(C(=O)c2ccccc2)sc2nc(-c3cnccn3)cc(-c3cccs3)c12 | 111%
CCCCCCCCNC(=O)c1ccc(Cn2c(CCCC)nc3c(N)nc4ccccc4c32)cc1 | 95.4%
COc1cccc(/C=C/C(=O)c2ccc(NC(=O)COc3cccc4cccnc34)cc2)c1 | 100%
O=C(CN1CCN(c2cc(=O)n(-c3ccccc3)c3ccccc23)CC1)Nc1ccc([N+](=O)[O-])cc1 | 101%
CCCCCCNC(=O)Oc1ccc(/C(=C(/C)c2ccc(Cl)cc2)c2ccc(OCCN3CCCC3)cc2)cc1 | 78%
CC(=O)NC(C)(C)C(=O)N1CCC[C@H]1C(=O)NC(C)(C)C(=O)N[C@@H](C)C(=O)NC(C)(C)C(=O)N[C@@H](C)C(=O)N[C@@H](CCC(N)=O)C(=O)NC(C)(C)C(=O)N[C@H](C(=O)NC(C)(C)C(=O)NCC(=O)N[C@@H](CC(C)C)C(=O)NC(C)(C)C(=O)N1CCC[C@H]1C(=O)N[C@H](C(=O)NC(C)(C)C(=O)NC(C)(C)C(=O)N[C@@H](CCC(N)=O)C(=O)N[C@@H](CCC(N)=O)C(=O)N[C@H](CO)Cc1ccccc1)C(C)C)C(C)C | 91.2% [4.25 µM]
C#C[C@]1(O)CC[C@H]2[C@@H]3CC=C4c5sc(-c6ccc(OC)cc6)nc5CC[C@]4(C)[C@H]3CC[C@@]21C | 53.8%
ClC(Cl)c1nc(-c2cccs2)n2nc(-c3ccccc3)cc2n1 | 77.6%
Oc1ccc(CSc2nnc(-c3ccc(Br)cc3)o2)c2cccnc12 | 68.1%
O=C1NC(=O)c2c1c1c3ccccc3ccc1c1[nH]c3ccccc3c21 | -12.5% (active)

SMILES | growth
COC1=C(c2ccccc2)C(=O)C(OC)=C(c2ccccc2)C1=O | 101%
CC(=O)Nc1ccc(C)c(Nc2cc(-c3ccc(-n4cccn4)cc3)[nH]n2)c1 | 3.79% (active)
COc1ccc(NC(=O)Cn2cc(CN3C(=O)c4ccc([N+](=O)[O-])cc4C3=O)nn2)cc1 | 112%
O=[N+]([O-])c1ccc(-c2nnc(SCc3ccc(O)c4ncccc34)n2-c2ccccc2)cc1 | 13.8%
CC1OC(O[C@@H]2[C@H](O)C(CO)OC(O[C@H]3COC(O[C@H]4CC[C@]5(C)[C@H]6CC[C@]78OC[C@@]9(CCC(C)(C)C[C@H]97)[C@H](O)C[C@@]8(C)[C@]6(C)CC[C@H]5C4(C)C)[C@@H](OC4OC(CO)[C@@H](O)[C@@H](O)[C@@H]4O)[C@@H]3O)[C@H]2OC2OC[C@@H](O)[C@@H](O)[C@@H]2O)[C@@H](O)[C@@H](O)[C@H]1O (stereo not given in full) | -81.4% (active)
O=S(=O)(Nc1ccc2c(c1)OC(F)(F)O2)c1ccc(-c2cnc(C3CC3)o2)cc1 | 41.3%
Cc1cc(F)cc(NS(=O)(=O)c2ccc(-c3cnc(C4CC4)o3)cc2)c1 | 67%
CCCCCCNC(=O)Oc1ccc(/C(=C(\C)c2ccc(Cl)cc2)c2ccc(OCCN(C)C)cc2)cc1 | 98%
O=C(COc1ccc(C2SCC(=O)N2c2ccccc2)cc1)c1ccccc1 (stereo not given) | 103%
O=C(C[n+]1ccnc2ccccc21)c1ccc(O)c(O)c1 | 77.7%
O=C(CCCCCCN1CC(=O)N2[C@@H](c3cc(F)cc(F)c3)c3[nH]c4ccccc4c3C[C@H]2C1=O)NO | 62.1%
Oc1ccc(CSc2nnc(-c3ccc(Cl)cc3)o2)c2cccnc12 | 54.9%
CC(C)SC1=NC(=C(C(=N1)NC2=ClC=CC=C2)C#N)C3=CC=CC=C3 | 125%
C#C[C@]1(O)CC[C@H]2[C@@H]3CC=C4c5sc(Nc6nc(C)cc(OC)n6)nc5CC[C@]4(C)[C@H]3CC[C@@]21C | 58.2%
COc1ccc(OC)c(NC2=C(Cl)C(=O)C(C)=C(C)C2=O)c1 | 95.7%
CN1CCN(c2ccc3c(c2)nc(NNC(=O)c2ccncn2)c2cccn23)CC1 | 31.5%
O=C(NNc1nc2cc(F)c(F)cc2n2cccc12)c1ncccn1 | 34.5%
CC(=O)Nc1ccc(NC(=O)Nc2cccc(-c3nc(-c4ccc(NC(=O)c5cccnc5)cc4Cl)no3)c2)cc1C(F)(F)F | -68.5% (active)
C=C(C)C(=O)O[C@H]1C[C@@]2(C)OC(=CC2=O)/C(CO)=C\[C@H]2OC(=O)C(=C)[C@H]12 | -23.7% (active)
O=c1c2ccccc2nc(COc2ccccc2)n1/N=C/C=C/c1ccccc1 | 94.5%
